{
  "source": "PubChem BioAssay (Tox21)",
  "note": "Inconclusive results are not listed. A call without a number means that no potency is given here. Activity calls are given as the source filed them. Calls come from the whole dose curve.",
  "data": [
    {"assay": "qHTS assay to identify small molecule agonists of the progesterone receptor (PR) signaling pathway - cell viability counter screen (AID 1346799); note: nearly all actives have a fitted effect of over 45% in size", "conditions": "PR-UAS-bla HEK293T viability, CellTiter-Glo luminescence, 16 h; series mostly up to 92.4 µM", "excerpt": "National Center for Advancing Translational Sciences [NCATS]\nNIH Chemical Genomics Center [NCGC]\nU.S. Environmental Protection Agency [EPA]\nNational Institutes of Environmental Health Sciences [NIEHS]\nNational Toxicology Program [NTP]\nU.S. Food and Drug Administration [FDA]\nProgesterone receptor (PR), a nuclear hormone receptor, plays an important role in development, metabolic homeostasis and reproduction. It is activated by the steroid hormone progesterone. Endocrine disrupting chemicals (EDCs) and their interactions with steroid hormone receptors like PR causes disruption of normal endocrine function. To identify the compounds that stimulate PR signaling, a PR-UAS-bla GripTite cell line i.e. PR-UAS-bla HEK293T (Invitrogen, Carlsbad, CA, USA) containing a beta-lactamase reporter gene under the control of an UAS response element was used to screen Tox21 10K compound library. The cytotoxicity of the Tox21 compound library against the PR-bla cell line was tested in parallel by measuring the cell viability using CellTiter-Glo assay in the same wells.\nTox21 Assay Protocol Summary:\nPR-UAS-bla HEK293T cells were dispensed at 3,000 cells/5 uL of assay medium containing 2% charcoal stripped FBS per well into black wall/clear-bottom 1536-well plates using a Multidrop Combi (ThermoFisher Scientific, Waltham, MA) dispenser. After the assay plates were incubated at a 37C and 5% CO2 for 6 hr, 23 nL of compounds dissolved in DMSO, positive controls or DMSO only was transferred to the assay plate by a Pintool station (Kalypsys, San Diego, CA). The plates were incubated at 37C and 5% CO2 for 16 hr. Then 1 uL of LiveBLAzer B/G FRET substrate was added using a Flying Reagent Dispenser (FRD, Aurora Discovery, San Diego, CA), the plates were incubated at room temperature for 2 hours, and fluorescence intensity was measured by an Envision plate reader (PerkinElmer, Shelton, CT). For cell viability readout that measures cytotoxicity, 4 uL/well of CellTiter-Glo reagent was added into the assay plates using a FRD. After 30 min incubation at room temperature, the luminescence intensity in the plates was measured using a ViewLux (PerkinElmer) plate reader.", "values": [
      {"smiles": "COc1cc(CC(C)N)c(OC)cc1Br", "note": "(stereo not given)", "Potency": "inactive"},
      {"smiles": "CCOC(=O)C1OC1(C)c1ccccc1", "note": "(stereo not given)", "Potency": "inactive"},
      {"smiles": "CC(CC(C(N)=O)(c1ccccc1)c1ccccc1)N(C)C", "note": "(stereo not given)", "Potency": "inactive"},
      {"smiles": "O=C1c2ccccc2C(=O)N1SC(Cl)(Cl)Cl", "Potency": "inactive"},
      {"smiles": "Cc1ccccc1", "Potency": "inactive"},
      {"smiles": "C[C@H](N)[C@H](O)c1ccc(O)c(O)c1", "Potency": "inactive"},
      {"smiles": "Cc1ncc(C[n+]2csc(CCO)c2C)c(N)n1", "Potency": "inactive"},
      {"smiles": "C[N+]1(CCC(C(N)=O)(c2ccccc2)c2ccccc2)CCCCC1", "Potency": "inactive"},
      {"smiles": "O=C(CCl)CCl", "Potency": "inactive"},
      {"smiles": "SCc1ccccc1", "Potency": "inactive"},
      {"smiles": "CC1(C)[C@H](C(=O)O[C@H](C#N)c2cccc(Oc3ccccc3)c2)[C@@H]1C=C(Br)Br", "Potency": "inactive"},
      {"smiles": "FC(F)OC(F)(F)C(F)Cl", "note": "(stereo not given)", "Potency": "inactive"},
      {"smiles": "CCCCC1C(=O)NC(=O)N(C2CCCCC2)C1=O", "note": "(stereo not given)", "Potency": "inactive"},
      {"smiles": "NNCCO", "Potency": "inactive"},
      {"smiles": "CCCC(C)(COC(N)=O)COC(=O)NC(C)C", "note": "(stereo not given)", "Potency": "inactive"},
      {"smiles": "CCCCCl", "Potency": "inactive"},
      {"smiles": "CCC[N+](CCC)(CCC)CCC", "Potency": "inactive"},
      {"smiles": "COP(=O)(OC)OC(Br)C(Cl)(Cl)Br", "note": "(stereo not given)", "Potency": "inactive"},
      {"smiles": "C=CC(=O)NC(C)(C)CC(C)=O", "Potency": "inactive"},
      {"smiles": "O=C(O)c1ccc(=O)[nH]c1", "Potency": "inactive"},
      {"smiles": "C1CS1", "Potency": "inactive"},
      {"smiles": "O=C(O)C(F)(F)C(F)(F)C(F)(F)C(F)(F)C(F)(F)F", "Potency": "inactive"},
      {"smiles": "CN(C)C(=O)Nc1cccc(OC(=O)NC(C)(C)C)c1", "Potency": "inactive"},
      {"smiles": "Clc1ccccc1", "Potency": "inactive"},
      {"smiles": "CCCCC#N", "Potency": "inactive"},
      {"smiles": "CCCCCCCCCCCCCCCl", "Potency": "inactive"},
      {"smiles": "CN1CC[C@]23c4c5ccc(O)c4O[C@H]2[C@@H](O)C=C[C@H]3[C@H]1C5", "Potency": "inactive"},
      {"smiles": "CN1C(=O)CN=C(c2ccccc2)c2cc([N+](=O)[O-])ccc21", "Potency": "inactive"},
      {"smiles": "C=CC(=O)OCC", "Potency": "inactive"},
      {"smiles": "C=CC(C)(CCC=C(C)C)OC(=O)c1ccccc1N", "note": "(stereo not given)", "Potency": "inactive"},
      {"smiles": "CCCCOC(=O)CCC(=O)OCCCC", "Potency": "inactive"},
      {"smiles": "O=S(=O)(c1ccccc1)c1ccccc1", "Potency": "inactive"},
      {"smiles": "O=C1NC(=O)C(=O)C(=O)N1", "Potency": "inactive"},
      {"smiles": "CCCC[N+](CCCC)(CCCC)CCCC", "Potency": "inactive"},
      {"smiles": "CCOC(C(=O)OCCN(C)C)(c1ccccc1)c1ccccc1", "Potency": "inactive"},
      {"smiles": "C[C@H]1[C@@H]2Cc3ccc(O)cc3[C@@]1(C)CCN2C", "Potency": "inactive"},
      {"smiles": "c1ccc2c(c1)sc1ccccc12", "Potency": "inactive"},
      {"smiles": "Nc1ccc2c(c1)Cc1ccccc1-2", "Potency": "inactive"},
      {"smiles": "C=C(C)C(=O)OCCCCOC(=O)C(=C)C", "Potency": "inactive"},
      {"smiles": "Clc1ccc(Cl)c(Cl)c1", "Potency": "inactive"}
    ]}
  ]
}
